Active and inactive are the calls of the source. Unless noted, no rule for the calls is given here.
Assays:
[1] = system: XIP peptide (Xip251-270) binding; assay: XIP fragment 251-270 binding compounds – biochemical, small-molecule microarray, fluorescence 635/667 nm, 0.1 µg/mL protein, primary screen (AID 1182); conditions: fluorescent protein binding, 635 nm, higher = more signal, called active from +8 up or from −8 down
[2] = system: XIP peptide (Xip251-270); assay: compounds binding XIP fragment 251-270 – biochemical, small-molecule microarray, fluorescence 635/667 nm, 0.5 µg/mL protein, primary screen (AID 1183); conditions: fluorescence 635 nm, higher = more signal
[3] = blood-stage malaria parasite viability loss – strain 3D7, DAPI fluorescence, 100 nL, primary screen (AID 1184);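 also: parasites grown inside human red blood cells in medium with human serum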; conditions: P. falciparum 3D7 growth, 3 d, higher = more signal
[4] = target: Homeobox protein Hox-A13 (Mus musculus) (UniProt Q62424); assay: disruptors of Hoxa13 oligonucleotide interaction – biochemical, fluorescence polarization, labeled oligonucleotide, primary screen (AID 1185); conditions: Hoxa13:DNA binding, 15 min, higher = more signal, called active from +8 up or from −8 down
Sequence of Homeobox protein Hox-A13 (Mus musculus) (Q62424 whole entry, looked up): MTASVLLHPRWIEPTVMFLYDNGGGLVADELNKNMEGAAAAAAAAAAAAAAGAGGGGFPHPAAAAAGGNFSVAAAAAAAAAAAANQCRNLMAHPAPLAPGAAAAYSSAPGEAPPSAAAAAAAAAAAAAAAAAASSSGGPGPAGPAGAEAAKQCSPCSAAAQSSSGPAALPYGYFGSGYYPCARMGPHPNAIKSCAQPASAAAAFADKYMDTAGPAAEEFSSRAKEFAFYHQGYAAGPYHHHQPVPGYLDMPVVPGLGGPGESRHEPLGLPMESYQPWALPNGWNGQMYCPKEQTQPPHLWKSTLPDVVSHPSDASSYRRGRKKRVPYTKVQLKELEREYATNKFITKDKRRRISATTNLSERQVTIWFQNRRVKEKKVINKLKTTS

[5] = blockers of DNA damage checkpoint Chk1 activation – imaging, HeLa, hydroxyurea, phospho-Chk1 antibody, percent positive cells, primary screen (AID 1186); conditions: hydroxyurea-induced phospho-Chk1 immunofluorescence imaging, higher = more signal
[6] = blockers of DNA damage checkpoint Chk1 activation – imaging, HeLa, hydroxyurea, phospho-Chk1 nuclear intensity, primary screen (AID 1187); conditions: hydroxyurea-induced phospho-Chk1 immunofluorescence imaging, higher = more signal

Compound | composite z-score [1] | composite z-score [2] | z-score [3] | z-score [4] | z-score [5] | z-score [6]
C=CCOC(=O)[C@@H]1[C@H]2C(=O)O[C@H](c3ccccc3)[C@H](c3ccccc3)N2[C@H](c2ccc(OCCOC(=O)[C@H]3C[C@H]4C(=O)N[C@@H](CCCC[N+](C)(C)C)C(=O)N4[C@H]3c3cccc(OCCO)c3)cc2)[C@@]12C(=O)Nc1ccc(I)cc12 | 1.31 (inactive) | 0.646 | -1.82 | 1.38 (inactive) | -0.118 (inactive) | -0.176 (inactive)
COc1ccc([Si](C)(C)[C@@H]2[C@@H](CCn3cc([C@H](O)c4ccccc4)nn3)O[C@]3(C(=O)N(C)c4ccccc43)[C@H]2C)cc1 | -0.558 (inactive) | 0.679 | -1.13 | -6.22 (inactive) | 0.131 (inactive) | -0.858 (inactive)
COCCOC(=O)N1C(=O)[C@@]2(c3cc(C#CCCO)ccc31)[C@H](c1ccc(O)cc1)N1[C@H](c3ccccc3)[C@H](c3ccccc3)OC(=O)[C@H]1[C@@H]2C(=O)N1CCCCCCC1 | 0.449 (inactive) | 0.723 | -0.0358 | -1.14 (inactive) | -0.0035 (inactive) | -0.334 (inactive)
O=C(NCC(O)CO)[C@]1(CCS(=O)(=O)c2ccccc2)N=C(c2ccc(OCCCO)cc2)O[C@@H]1c1ccccc1 (some centres not stated) | 1.51 (inactive) | -0.0557 | -0.434 | -7.16 (inactive) | 0.429 (inactive) | -0.0974 (inactive)
C=C(C)[C@@H]1CC=C(C(O)C2C=CC3C(=O)N(Cc4ccccc4)C(=O)C3N2n2cnnc2)CC1 (some centres not stated) | -0.137 (inactive) | 0.3 | -1.03 | -1.35 (inactive) | -0.0789 (inactive) | 0.265 (inactive)
CC(C)[C@H]1COC(=O)N1C(=O)[C@H]1[C@@H](c2ccccc2)N(c2ccccc2)O[C@@H]1C | 0.223 (inactive) | 0.267 | 0.0321 | -3.46 (inactive) | -0.965 (inactive) | -1.2 (inactive)
CCCCCCC#C[Si](O[C@H](c1ccccc1)c1cn([C@H](C)c2ccccc2)nn1)(C(C)C)C(C)C | -0.131 (inactive) | -0.012 | 0.308 | 0.337 (inactive) | -0.341 (inactive) | -0.487 (inactive)
C=CCN1C(=O)[C@]2(Cc3ccccc31)N=C(c1ccc(OCCCO)cc1)O[C@@H]2c1ccccc1 | 0.526 (inactive) | 0.791 | -2.07 | -4.97 (inactive) | -0.149 (inactive) | 0.0449 (inactive)
CC(C)OC(=O)C1=CCC(c2cccc(Cl)c2)O1 (configuration not stated) | 0.0142 (inactive) | 0.677 | -1.39 | -0.554 (inactive) | 0.147 (inactive) | 0.0282 (inactive)
NC(=O)NCC#Cc1ccc2c(c1)[C@]1(C(=O)N2)[C@H](c2ccccc2OCCO)N2[C@H](c3ccccc3)[C@H](c3ccccc3)OC(=O)[C@H]2[C@@H]1C(=O)N1CCCCCCC1 | 0.909 (inactive) | 0.633 | -2.04 | 3.45 (inactive) | 0.264 (inactive) | 0.69 (inactive)
CN1C(=O)C2C=CC(C(O)C(c3ccccc3)c3ccccc3)N(Nc3ccccc3)C2C1=O (configuration not stated) | 0.0848 (inactive) | 0.68 | 0.608 | -4.01 (inactive) | 0.535 (inactive) | -0.0171 (inactive)
COC(=O)c1nc2oc1CC[C@@H](CO)NC(=O)N(C)Cc1cn(nn1)C[C@H](Cc1ccccc1)NC2=O | 0.827 (inactive) | 0.969 | 1.24 | -1.31 (inactive) | -0.0288 (inactive) | -0.455 (inactive)
CCOC(=O)C1=CC[C@@H](c2ccccc2)N(S(=O)(=O)c2ccc(C)cc2)[C@H]1c1ccc(C#N)cc1 | 0.432 (inactive) | 0.728 | -1.95 | 0.426 (inactive) | 0.972 (inactive) | 0.136 (inactive)
CC(=O)NCCCC[C@@H]1NC(=O)[C@@H]2C[C@H](C(=O)NCCCCCC[N+](C)(C)C)[C@H](c3cccc(OCCO)c3)N2C1=O | 1.52 (inactive) | 0.345 | 0.129 | -4.94 (inactive) | -0.502 (inactive) | -0.0493 (inactive)
C=C(/C(=C/C[C@@H](OC(C)=O)c1ccc(CO)o1)c1cnc2ccccc2c1)C(C)C | 0.64 (inactive) | 0.764 | -1.43 | -5.54 (inactive) | -0.0375 (inactive) | 0.0518 (inactive)
O=c1cccc(-c2ccccc2)o1 | -0.724 (inactive) | 0.765 | 0.495 | -1.85 (inactive) | 0.403 (inactive) | 0.0838 (inactive)
[N-]=[N+]=NCc1ccccc1C[C@]1(C(N)=O)N=C(c2ccc(OCCCO)cc2)O[C@H]1c1ccccc1N=[N+]=[N-] | 2.56 (inactive) | 0.664 | -2.06 | -4.7 (inactive) | -0.118 (inactive) | -0.0296 (inactive)
CN1C(=O)C2C=CC(C(O)C(C)(C)C)N(Nc3ccccc3)C2C1=O (configuration not stated) | 0.127 (inactive) | 0.403 | 0.987 | -0.565 (inactive) | -0.415 (inactive) | -0.815 (inactive)
CCOC(=O)N1C(c2ccc(OCCCO)cc2)=NC(C(=O)OC)N1C(=O)OCC (configuration not stated) | 1.43 (inactive) | 0.735 | -1.28 | -4.45 (inactive) | -0.231 (inactive) | -0.116 (inactive)
CC(C)N1C(=O)c2ccccc2[C@](C)(C(=O)NC2CC2)[C@@H]1c1ccc(CO)cc1 | -0.318 (inactive) | 0.0807 | -0.335 | -1.64 (inactive) | -0.119 (inactive) | 0.0866 (inactive)
COC(=O)[C@@]1(Cc2ccccc2)[C@H]2c3cc(C(=O)N(C)C)n(Cc4ccccc4)c3C[C@H]2CN1C(=O)c1ccccc1 | 0.394 (inactive) | 0.225 | -1.43 | -5.49 (inactive) | 1.54 (inactive) | 0.928 (inactive)
O=C1NC(=O)C2C1C=CC(C(O)c1cccs1)N2Nc1ccccn1 (configuration not stated) | 1.43 (inactive) | 0.438 | 0.197 | -5.03 (inactive) | -0.0367 (inactive) | -0.263 (inactive)

From PubChem BioAssay
